Data on eleven compounds can be found in PubChem BioAssay (NCI).

Compounds without any hit were thinned out: in the full panel of roughly 83,000, 20% have a hit.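 Single-concentration screen, 48 h exposure, 96-well plates. Endpoint: percent growth. Below 10 = active.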 Values without a mark were called inactive. Activity calls are given as the source filed them.

This assay relates to UO-31 renal. The assay can be described thus: NCI-60 one-dose screen, 48 h (100 = growth as untreated, 0 = no growth, -100 = all killed). The conditions noted are these: 10 µM unless noted.
As for `Cc1ccc(NC(=O)c2ccc(CN3CCN(C)CC3)cc2)cc1Oc1ccc(-c2[nH]nc3ncnc(N)c23)cc1`, the growth is 85.3%.
For the compound `CCCn1cnc2c(c1=N)C(c1ccc(Cl)cc1)c1sc3c(C)cccc3c1O2` (stereo unspecified), the growth was 32.2%.
As for `C=C(C=O)[C@@H]1CC[C@]2(C)[C@H](CC=C3[C@H]4[C@@H](C)[C@H](C)CC[C@]4(C(=O)OC)CC[C@]32C)[C@@]1(C)CCC#N`, the figure is -83.5% (active); as for `NC(N)=Nc1ccc(Oc2cccc(NC(N)=Nc3ccc(I)cc3F)c2)cn1`, 83.8%; as for `Cc1occc1-c1nc2s/c(=C/c3ccc(-c4cc(C(F)(F)F)ccc4Cl)o3)c(=O)n2n1`, 87.4%.
For `C[C@H]1c2[nH]c3ccccc3c2C[C@H]2C(=O)N(CCCCCCC(=O)NO)CC(=O)N21`, the growth was 83.3%.
Take `COc1ccc(-c2cc(-c3ccc(Cl)cc3)c(C#N)c(=O)n2Cc2ccc(C(=O)O)cc2)cc1`: the growth is 68.1%.
Turning to `O=C1[C@H]2Cc3c([nH]c4ccccc34)[C@@H](c3ccc(Cl)cc3)N2C(=O)CN1C1CCN(Cc2ccccc2)CC1`, the growth was 26.4%.
`COc1cc(-c2nn(C(C)(C)C)cc2-c2ccnc(NCCCNS(=O)(=O)c3ccc(C)cc3)n2)ccc1Cl`: the growth is 44%.
Regarding `CCCCNNC(=O)c1ccc(-c2cccc(F)c2F)cc1`, the growth was 3.46% (active).
As for `CC1(C)CC[C@]2(C(=O)N3CCOCC3)CC[C@]3(C)C(=CC[C@@H]4[C@@]5(C)C/C(=C/c6ccccn6)C(=O)C(C)(C)[C@@H]5CC[C@]43C)[C@@H]2C1`, the growth is 42%.
